{"source": "the supplement of paper PMC11417369", "note": "± gives the standard deviation of the averaged measurements. Whole data set: some 25,000 sequences, median “ln(normalized median fluorescence intensity)” near 8.9, cut for the highest 2% near 10. For the sample, the highest values were picked, then their nearest neighbours and some sequences at random.", "data": [{"tested_on": "PfAP2-LT AP2 domain (GST-tagged)", "test": "gcPBM binding intensity (ln(normalized median fluorescence intensity)); higher = stronger DNA binding", "how_it_was_run": "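DNA-binding domains from P. falciparum, fused to GST and produced in E. coli, were put on an Agilent 4 × 180k double-stranded probe array for 1 h in 1× PBS holding 1% milk, 0.2 mg/ml BSA, 0.5% salmon testes DNA and 0.03% Triton X-100. Probes were primer-extended, 36 bp long and drawn from intergenic genomic regions, with negative controls included. After Alexa488 anti-GST antibody detection and a 488 nm scan, binding intensity was set as the highest Masliner-normalised natural-log median intensity across replicate spots of either probe orientation.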", "values": [{"sequence": "AAGAAAATAAAATAAAAAAAAAAATAAAAAAAATAA [TGCATGCA_negctrl_site516]", "gcPBM binding intensity (ln)": "8.37 ± 0.74"}, {"sequence": "TATGCACGCGAACACACACACACAACTAAAAAATAA [CACACA_site7251]", "gcPBM binding intensity (ln)": "9.79 ± 0.37"}, {"sequence": "ATAAGATTATACAATTGTACGTTGTTCAAGATAAGG [XGTACX_site191]", "gcPBM binding intensity (ln)": "8.8 ± 0.42"}, {"sequence": "AATGAAGACTTTTTTACACACTTCATATATTATATA [CACACA_site2034]", "gcPBM binding intensity (ln)": "8.9 ± 0.39"}, {"sequence": "TATTAAAGATACTCGGTATAAATAAATTTTAATGTG [XGTACX_negctrl_site239]", "gcPBM binding intensity (ln)": "8.54 ± 0.52"}, {"sequence": "TTTGTGCCTATAAATTAACACACAGAAATATATAGA [CACACA_site8175]", "gcPBM binding intensity (ln)": "9.06 ± 0.28"}, {"sequence": "AAAATATGTAGCTACACACACATAAACAAAATAACA [CACACA_site1007]", "gcPBM binding intensity (ln)": "9.41 ± 0.3"}, {"sequence": "CACCCATACACATACAAACACACATTCTATATATAT [CACACA_site1600]", "gcPBM binding intensity (ln)": "9.28 ± 0.46"}, {"sequence": "TATATACACATATATAAACACACAAAAAAAAAAAAA [CACACA_site8626]", "gcPBM binding intensity (ln)": "8.89 ± 0.4"}, {"sequence": "AAAGAAAAAAAAAAAAAAAAAAAAAAAATTATACAT [CACACA_negctrl_site7]", "gcPBM binding intensity (ln)": "8.45 ± 0.64"}, {"sequence": "TATCTCATAGTATACACACACACACGCGCACATATA [CACACA_site6917]", "gcPBM binding intensity (ln)": "10.1 ± 0.3"}, {"sequence": "CACAGACACGGACACACACACACACCCAGACACATA [CACACA_site4357]", "gcPBM binding intensity (ln)": "10.1 ± 0.43"}, {"sequence": "CATATAAAAATGTGCACACACACACCGATATATATT [CACACA_site4940]", "gcPBM binding intensity (ln)": "9.95 ± 0.17"}, {"sequence": "TATTTATTTATAAACACACAAATATTTTTATTTATA [CACACA_site6889]", "gcPBM binding intensity (ln)": "8.49 ± 0.32"}, {"sequence": "TTATAATATATATGTGGTACTTATTTATTTATTTAT [XGTACX_site7572]", "gcPBM binding intensity (ln)": "8.72 ± 0.49"}, {"sequence": "TATACAGATATATATACACACATATATATAAATACA [CACACA_site4383]", "gcPBM binding intensity (ln)": "9.24 ± 0.39"}, {"sequence": "AAAATAAATAAATAAATAAATATATATATATATATA [XGTACX_negctrl_site345]", "gcPBM binding intensity (ln)": "9.16 ± 0.3"}, {"sequence": "ATTTCAAATTAATTTACACACTTCATACTAAAAGAC [CACACA_site3176]", "gcPBM binding intensity (ln)": "8.71 ± 0.4"}, {"sequence": "ACCTATTTCAAACACACACACACACTAACAAACATA [CACACA_site8233]", "gcPBM binding intensity (ln)": "10 ± 0.13"}, {"sequence": "TATACATACACATACACACATACACCCATACACATA [CACACA_site1746]", "gcPBM binding intensity (ln)": "9.69 ± 0.33"}, {"sequence": "GTGTATTTATGTTATACACACAAAAATATTTTGTAT [CACACA_site4305]", "gcPBM binding intensity (ln)": "9.01 ± 0.33"}, {"sequence": "AAAAAACAGACATACACACACACACCCATATATATA [CACACA_site3392]", "gcPBM binding intensity (ln)": "10.4 ± 0.21"}, {"sequence": "TATATAAATAGACACACACACACATATAAATAAATA [CACACA_site7855]", "gcPBM binding intensity (ln)": "10 ± 0.34"}, {"sequence": "AATAACCACCAACACACACACATATATATATATATA [CACACA_site3540]", "gcPBM binding intensity (ln)": "10.2 ± 0.24"}, {"sequence": "ACAGAAAAAAAACACACACACATAATATACATACAT [CACACA_site1932]", "gcPBM binding intensity (ln)": "9.82 ± 0.19"}, {"sequence": "AAAAAAAAAAAAAACACACACACAAAAAAAAATATA [CACACA_site1104]", "gcPBM binding intensity (ln)": "9.68 ± 0.35"}, {"sequence": "TTTGCCCAAAAAGGTACACACCACAATGTACATAAA [CACACA_site4599]", "gcPBM binding intensity (ln)": "8.85 ± 0.49"}, {"sequence": "TTATTTACAACTTCAAATTATGTGTAATACTACTAT [CACACA_negctrl_site741]", "gcPBM binding intensity (ln)": "8.73 ± 0.52"}, {"sequence": "TATATTAAGAAACACACACACATATATATATATATA [CACACA_site1609]", "gcPBM binding intensity (ln)": "9.82 ± 0.23"}, {"sequence": "AACATATAAAAATATGCACACACAGGAATACAAACA [CACACA_site8127]", "gcPBM binding intensity (ln)": "9.89 ± 0.45"}, {"sequence": "CATACATACAGACACACACACATATAAATACATACA [CACACA_site6533]", "gcPBM binding intensity (ln)": "9.88 ± 0.35"}, {"sequence": "AGTAAATTATATATCTGTACATATATATATGTGTAT [XGTACX_site5519]", "gcPBM binding intensity (ln)": "9.04 ± 0.28"}, {"sequence": "GTACATATATACATTACACACGGTTTGATTTAAAAA [CACACA_site3379]", "gcPBM binding intensity (ln)": "8.98 ± 0.41"}, {"sequence": "GGCATACACAGACACACACACACACCCACATATATA [CACACA_site591]", "gcPBM binding intensity (ln)": "10.2 ± 0.28"}, {"sequence": "AAAGAAAGAAGACACACACACATATATAAATATCAA [CACACA_site7715]", "gcPBM binding intensity (ln)": "9.88 ± 0.23"}, {"sequence": "TACAGACATACATACACACATACATACAGACATACA [CACACA_site1941]", "gcPBM binding intensity (ln)": "9.43 ± 0.38"}, {"sequence": "TAAAAAGAAATGTAAAGTACAAATTTGAATAACATG [XGTACX_site7981]", "gcPBM binding intensity (ln)": "8.88 ± 0.52"}, {"sequence": "ACATCAAGCAGACACACACACACACGCACACGCACA [CACACA_site6309]", "gcPBM binding intensity (ln)": "10.4 ± 0.17"}, {"sequence": "TTAAATAAGTAATTATGTACATATAATATTCTTTAT [XGTACX_site5280]", "gcPBM binding intensity (ln)": "8.6 ± 0.42"}, {"sequence": "AAAAAAGAAAAAAGGACACACATAAATATACTCACG [CACACA_site2904]", "gcPBM binding intensity (ln)": "9.16 ± 0.48"}, {"sequence": "ATTTTGATGATGTATGCACACATTGAAAATGAGAAA [CACACA_site2916]", "gcPBM binding intensity (ln)": "8.97 ± 0.57"}, {"sequence": "AAAAAAATAAAAAATATATAAATAATTAATACATGT [GTGCAC_negctrl_site633]", "gcPBM binding intensity (ln)": "8.62 ± 0.59"}, {"sequence": "AATATCAATGATGTTACATGCAAGAGAATCCACAAA [TGCATGCA_site678]", "gcPBM binding intensity (ln)": "8.96 ± 0.42"}, {"sequence": "TTATATATACCATAATGTACTCTATTATATAAAAAA [XGTACX_site7464]", "gcPBM binding intensity (ln)": "8.41 ± 0.4"}, {"sequence": "ATACAAATTGTTTAAAGTACAAATTACACCTCTTAA [XGTACX_site6888]", "gcPBM binding intensity (ln)": "8.62 ± 0.44"}, {"sequence": "ATAATTAACAAATACACACACACACGCCCACAAAAA [CACACA_site6389]", "gcPBM binding intensity (ln)": "10 ± 0.11"}, {"sequence": "AAAAAAAAAAAAAAAACACACATATATATATATATA [CACACA_site2436]", "gcPBM binding intensity (ln)": "10.095 ± 0.0071"}, {"sequence": "CGGACATACTAACGGACACACGTAAGAAAAAAAAAG [CACACA_site4504]", "gcPBM binding intensity (ln)": "9.05 ± 0.64"}, {"sequence": "AACGCACGAGGACACACACACATATTTATATTTATA [CACACA_site6608]", "gcPBM binding intensity (ln)": "9.82 ± 0.41"}, {"sequence": "ACAATAAAAATTTATGCATGTGAATTGAAAAAAAAA [TGCATGCA_site1037]", "gcPBM binding intensity (ln)": "8.72 ± 0.48"}, {"sequence": "AACAAAAAAACAAACACACACACACGCATATTTATA [CACACA_site7680]", "gcPBM binding intensity (ln)": "10.2 ± 0.29"}, {"sequence": "ATTTTTTTGGAATTCACACACAAAAAAAAAAATAAA [CACACA_site2081]", "gcPBM binding intensity (ln)": "8.79 ± 0.47"}, {"sequence": "GGTACATACAGACACACACACAAAAAAAAAAAAATA [CACACA_site6844]", "gcPBM binding intensity (ln)": "9.81 ± 0.64"}, {"sequence": "AAAAAAAAAAAAAAGACACACATATATATATATATA [CACACA_site633]", "gcPBM binding intensity (ln)": "10.1 ± 0.13"}, {"sequence": "TATAAGTGCCGTTATACACACGTTATATAAATATTA [CACACA_site4401]", "gcPBM binding intensity (ln)": "8.81 ± 0.4"}, {"sequence": "TACAGACATAGACACACACACACGCATAAAAAAAAA [CACACA_site6820]", "gcPBM binding intensity (ln)": "10 ± 0.51"}]}]}
